{"source": "PubChem BioAssay AID651582", "about": "(Sanford-Burnham Center for Chemical Genomics, 2012)", "note": "The campaign covered roughly 230,000 compounds. About 1,500 (0.65%) were called active. The sample holds actives, similar compounds and a random draw of the others, so the mix is not that of the screen.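 The calls were made as follows: active = pattern-corrected inhibition of lipid staining of at least 50% with the nuclear-stain viability signal not falling by more than 50%; inactive = the rest, inconclusive results apart.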"}
{"experiment": "inhibitors of triacylglycerol accumulation, primary screen, cell-based, uHTS, fluorescence, H9c2 (AID 651582);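 as to inhibition: 0% = DMSO wells and 100% = triacsin C control wells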", "settings": "H9c2 cells, Nile Red lipid (TAG) fluorescence, at 12.5 µM, cells loaded with 200 µM oleic acid; DAPI nuclei signal change (viability), lower = more cytotoxic: measured here: DAPI nuclei count viability; inhibition: stronger effect = higher value", "units": {"DAPI nuclei signal change (viability), lower = more cytotoxic": "%"}}
{"smiles": "CCOC(=O)C1(C)CCCN(C(=O)c2cccc(Cl)c2)C1", "note": "(configuration not stated)", "DAPI nuclei signal change (viability), lower = more cytotoxic": 4.05, "inhibition": "-18.8% (inactive)"}
{"smiles": "CCNC(=O)C1(C)CCCN(C(=O)c2c(C)noc2C)C1", "note": "(configuration not stated)", "DAPI nuclei signal change (viability), lower = more cytotoxic": 4.88, "inhibition": "-5.1% (inactive)"}
{"smiles": "Nc1ccccc1Sc1ccc(C(F)(F)F)cc1[N+](=O)[O-]", "DAPI nuclei signal change (viability), lower = more cytotoxic": 8.68, "inhibition": "-15.4% (inactive)"}
{"smiles": "COc1ccc2sc(-c3ccc(S(C)(=O)=O)cc3)c(C#Cc3cncn3C)c2c1", "DAPI nuclei signal change (viability), lower = more cytotoxic": 54.1, "inhibition": "93.5% (active)"}
{"smiles": "Cc1cs/c(=N\\N=C\\c2ccc(O)cc2)n1Cc1ccco1", "DAPI nuclei signal change (viability), lower = more cytotoxic": -3.51, "inhibition": "-2.08% (inactive)"}
{"smiles": "CC1=C(C(=O)Nc2cccc(C(=O)NCC(C)c3ccccc3)c2)SCCO1", "note": "(configuration not stated)", "DAPI nuclei signal change (viability), lower = more cytotoxic": -4.49, "inhibition": "4.45% (inactive)"}
{"smiles": "CN1CCN(c2ccc(NC(=O)COc3ccc(Cl)cc3Cl)cc2)CC1", "DAPI nuclei signal change (viability), lower = more cytotoxic": 3.32, "inhibition": "-1.69% (inactive)"}
{"smiles": "CC(=O)NC(c1ccccc1)c1nc(-c2cccc(C(C)C)c2)cs1", "note": "(configuration not stated)", "DAPI nuclei signal change (viability), lower = more cytotoxic": -1.3, "inhibition": "8.58% (inactive)"}
{"smiles": "CCC1CCCCN1C(=S)NC(=O)c1ccco1", "note": "(configuration not stated)", "DAPI nuclei signal change (viability), lower = more cytotoxic": -3.85, "inhibition": "-2.4% (inactive)"}
{"smiles": "O=C(CN1CCN(Cc2ccccc2)CC1)NC(c1ccccc1)c1ccccc1", "DAPI nuclei signal change (viability), lower = more cytotoxic": 4.91, "inhibition": "-87.5% (inactive)"}
{"smiles": "Cc1cc(NC(=O)CSc2nc(C(C)C)nc3sc4c(c23)CCC(C)C4)no1", "note": "(configuration not stated)", "DAPI nuclei signal change (viability), lower = more cytotoxic": 1.86, "inhibition": "65.3% (active)"}
{"smiles": "CNC(=O)NC(=O)C(C)N1CCN(C/C=C/c2ccccc2)CC1", "note": "(configuration not stated)", "DAPI nuclei signal change (viability), lower = more cytotoxic": 3.57, "inhibition": "4.65% (inactive)"}
{"smiles": "CCCC(=O)N1CCC1(C)C(=O)NS(=O)(=O)c1ccc(Cl)cc1", "note": "(configuration not stated)", "DAPI nuclei signal change (viability), lower = more cytotoxic": 2.06, "inhibition": "6.55% (inactive)"}
{"smiles": "COc1ccc(CN2CCN(C(=O)c3cc(C4CC4)nn3-c3ccccc3)CC2)cc1F", "DAPI nuclei signal change (viability), lower = more cytotoxic": -2, "inhibition": "7.6% (inactive)"}
{"smiles": "COc1ccc(C(=O)NCc2ccccc2C)cc1S(=O)(=O)NC1CCCC1", "DAPI nuclei signal change (viability), lower = more cytotoxic": 1.26, "inhibition": "-5.94% (inactive)"}
{"smiles": "COc1cccc(NC(=O)CN(C)C(=O)c2ccccc2CCc2ccccc2)c1", "DAPI nuclei signal change (viability), lower = more cytotoxic": -2.81, "inhibition": "1.2% (inactive)"}
{"smiles": "Cc1ccc(/C=N/NC(=O)CN2CCN(Cc3ccccc3)CC2)s1", "DAPI nuclei signal change (viability), lower = more cytotoxic": 1.3, "inhibition": "2.92% (inactive)"}
{"smiles": "C=CCNC(=S)N/N=C/c1ccc(C)s1", "DAPI nuclei signal change (viability), lower = more cytotoxic": -18.5, "inhibition": "56% (active)"}
{"smiles": "Cn1c(CCN2CCN(c3ccccn3)CC2)nc2cc(NS(=O)(=O)c3ccc(F)cc3)ccc21", "DAPI nuclei signal change (viability), lower = more cytotoxic": 6.59, "inhibition": "-5.66% (inactive)"}
{"smiles": "CC1(C)CC(=O)C=C(c2ccccc2CO)C1=O", "DAPI nuclei signal change (viability), lower = more cytotoxic": -1.17, "inhibition": "-16.1% (inactive)"}
{"smiles": "CCCC(=O)Nc1nc2ccc(NC(=O)c3c(F)c(F)c(OC)c(F)c3F)cc2s1", "DAPI nuclei signal change (viability), lower = more cytotoxic": -22.6, "inhibition": "70% (active)"}
{"smiles": "Cc1cccc(NC(=O)c2cccc(C(F)(F)F)c2)c1", "DAPI nuclei signal change (viability), lower = more cytotoxic": -13.3, "inhibition": "-0.148% (inactive)"}
{"smiles": "Cc1ccccc1OCC(=O)Nc1ccc(N2CCN(C(=O)C(C)C)CC2)c(Cl)c1", "DAPI nuclei signal change (viability), lower = more cytotoxic": -3.43, "inhibition": "53.8% (active)"}
{"smiles": "c1ccc2cc3c(NCCN4CCOCC4)ccnc3cc2c1", "DAPI nuclei signal change (viability), lower = more cytotoxic": 65.1, "inhibition": "70.1% (active)"}
{"smiles": "Cc1[nH]c2ccccc2c1C(=O)C(=O)NCc1nnnn1-c1cccc(F)c1", "DAPI nuclei signal change (viability), lower = more cytotoxic": 9.45, "inhibition": "-12.5% (inactive)"}
{"smiles": "Cc1ccc(S(=O)(=O)N(Cc2cccc([N+](=O)[O-])c2)C(=O)N2CCN(C)CC2)cc1", "DAPI nuclei signal change (viability), lower = more cytotoxic": -12.6, "inhibition": "6.71% (inactive)"}
{"smiles": "CN(C)CCCN(C(=O)COc1ccccc1)c1nc2c(Cl)cccc2s1", "DAPI nuclei signal change (viability), lower = more cytotoxic": -0.936, "inhibition": "15.4% (inactive)"}
{"smiles": "Cc1nc2ccc(C(=O)O)cc2[nH]1", "DAPI nuclei signal change (viability), lower = more cytotoxic": 7.29, "inhibition": "-10.7% (inactive)"}
{"smiles": "COC(=O)c1ccc(C)c(NC(=O)Cn2c(C)csc2=O)c1", "DAPI nuclei signal change (viability), lower = more cytotoxic": 5.24, "inhibition": "-8.36% (inactive)"}
{"smiles": "OCCCNc1nccc(-c2cc(Nc3cccc(Cl)c3)ncn2)n1", "DAPI nuclei signal change (viability), lower = more cytotoxic": -53.6, "inhibition": "91.3% (inactive)"}
{"smiles": "COc1ccccc1Nc1nc(N)nc(CN(C)C2CCCCC2)n1", "DAPI nuclei signal change (viability), lower = more cytotoxic": -2.24, "inhibition": "-18.7% (inactive)"}
{"smiles": "CN(CC1CCCO1)S(=O)(=O)c1ccc(C(=O)Nc2ccc([N+](=O)[O-])cc2)cc1", "note": "(configuration not stated)", "DAPI nuclei signal change (viability), lower = more cytotoxic": 3.29, "inhibition": "-15.4% (inactive)"}
{"smiles": "Nc1nnc(SCC(=O)Nc2ccc3nc(SCC(=O)Nc4ccccc4)sc3c2)s1", "DAPI nuclei signal change (viability), lower = more cytotoxic": -9.1, "inhibition": "-21.4% (inactive)"}
{"smiles": "CN(Cc1ccc(CNC[C@H]2O[C@@H](n3cnc4c(N)ncnc43)[C@H](O)[C@@H]2O)o1)S(C)(=O)=O", "DAPI nuclei signal change (viability), lower = more cytotoxic": 2.25, "inhibition": "3.67% (inactive)"}
{"smiles": "C(=N\\N1CCN(c2ccccn2)CC1)/C1=C(N2CCOCC2)C(=C/c2ccccc2)/CC1", "DAPI nuclei signal change (viability), lower = more cytotoxic": 12.6, "inhibition": "8.28% (inactive)"}
{"smiles": "CCCn1c(N)c(C(=O)CSc2nnc3n2CCCCC3)c(=O)[nH]c1=O", "DAPI nuclei signal change (viability), lower = more cytotoxic": 5.45, "inhibition": "-8.3% (inactive)"}
{"smiles": "NC(=O)c1ncn([C@@H]2O[C@H](CNCc3cnc(N4CCOCC4)s3)[C@@H](O)[C@H]2O)n1", "DAPI nuclei signal change (viability), lower = more cytotoxic": -1.13, "inhibition": "2.87% (inactive)"}
{"smiles": "O=[N+]([O-])c1ccc(C=NN=Cc2ccc([N+](=O)[O-])cc2)cc1", "DAPI nuclei signal change (viability), lower = more cytotoxic": -4.6, "inhibition": "6.59% (inactive)"}
{"smiles": "CC(C)CCOc1ccc(C(=O)Nc2cc(S(=O)(=O)N3CCOCC3)ccc2N2CCOCC2)cc1", "DAPI nuclei signal change (viability), lower = more cytotoxic": -52.3, "inhibition": "65.1% (inactive)"}
{"smiles": "O=C(Nc1cc2c3c(c1)C1CCCC1CN3CC1CCCC21)c1ccc([N+](=O)[O-])cc1", "note": "(configuration not stated)", "DAPI nuclei signal change (viability), lower = more cytotoxic": -11.5, "inhibition": "53.3% (active)"}
{"smiles": "O=C1c2ccccc2C(=O)c2c1cccc2N1CCN(C/C=C/c2ccccc2)CC1", "DAPI nuclei signal change (viability), lower = more cytotoxic": 3.54, "inhibition": "59.1% (active)"}
{"smiles": "Cc1onc(NC(=O)c2ccc([N+](=O)[O-])o2)c1Br", "DAPI nuclei signal change (viability), lower = more cytotoxic": -38.7, "inhibition": "59.1% (active)"}
{"smiles": "COc1ccc(S(=O)(=O)N(C)C)cc1NC(=O)COC(=O)c1n[nH]c2ccccc12", "DAPI nuclei signal change (viability), lower = more cytotoxic": -4.57, "inhibition": "4.68% (inactive)"}
{"smiles": "CCCNC(=O)c1cc(C2CCCCN2S(=O)(=O)c2cn(C)cn2)on1", "note": "(configuration not stated)", "DAPI nuclei signal change (viability), lower = more cytotoxic": 4.91, "inhibition": "3.78% (inactive)"}
{"smiles": "COc1cc(NC(=O)c2[nH]cnc2C(N)=O)cc(C(=O)Nc2cccc(C(F)(F)F)c2)c1", "DAPI nuclei signal change (viability), lower = more cytotoxic": -14.2, "inhibition": "53.7% (active)"}
{"smiles": "COc1cccc(-n2c(=S)sc3c(=O)n(-c4ccccc4OC)c(SCC4OCCO4)nc32)c1", "DAPI nuclei signal change (viability), lower = more cytotoxic": -13.5, "inhibition": "20.8% (inactive)"}
{"smiles": "COc1ccc(OC)c2sc(NC(=O)C3COc4ccccc4O3)nc12", "note": "(configuration not stated)", "DAPI nuclei signal change (viability), lower = more cytotoxic": -0.689, "inhibition": "-1.03% (inactive)"}
{"smiles": "Cc1cccc(NC(=O)c2nnn(-c3cccc(C(F)(F)F)c3)c2N)c1", "DAPI nuclei signal change (viability), lower = more cytotoxic": -5.82, "inhibition": "3.82% (inactive)"}
{"smiles": "COc1ccc(OCCNC(=O)c2cc(C3CC3)nc3c2cnn3C(C)C)cc1", "DAPI nuclei signal change (viability), lower = more cytotoxic": -4.88, "inhibition": "-39.8% (inactive)"}
{"smiles": "O=S(=O)(Cc1cc(Sc2ccccc2)nc(-c2ccccc2)n1)c1ccccc1", "DAPI nuclei signal change (viability), lower = more cytotoxic": -1.14, "inhibition": "12.7% (inactive)"}
{"smiles": "O=C(CSc1n[nH]c(=O)n1-c1ccccc1)Nc1ccccc1C(F)(F)F", "DAPI nuclei signal change (viability), lower = more cytotoxic": 4.07, "inhibition": "6.49% (inactive)"}
